# Measurements published in PubChem BioAssay (Tox21).
# “And” between values parts separate entries of the source, which are not always exact repeats. Equal values may be shown once. Inconclusive results are not listed. Entries that show only a call come without a potency. More than one record can exist for a structure, and the calls need not agree. The source made the active and inactive calls. Unless noted, calls follow the shape of the dose curve; as a rule, active = well fitted curve in the direction sought with a large enough effect in the repeat runs; inconclusive = weak or mixed curves; inactive = no such curve, though single readings can be large; an effect the other way counts as inactive or inconclusive.
# Key:
# [1] = molecular target: Progesterone receptor (Homo sapiens) (UniProt P06401); assay: qHTS assay to identify small molecule antagonists of the progesterone receptor (PR) signaling pathway (AID 1346795; active = well fitted inhibition curve with a large enough effect in the signal ratio in the repeat runs, not every such curve was filed as active; the % refers to the signal ratio; also: potency is read from the fitted curve at half-maximal effect)
# Chain of Progesterone receptor (Homo sapiens) (P06401 whole entry, looked up): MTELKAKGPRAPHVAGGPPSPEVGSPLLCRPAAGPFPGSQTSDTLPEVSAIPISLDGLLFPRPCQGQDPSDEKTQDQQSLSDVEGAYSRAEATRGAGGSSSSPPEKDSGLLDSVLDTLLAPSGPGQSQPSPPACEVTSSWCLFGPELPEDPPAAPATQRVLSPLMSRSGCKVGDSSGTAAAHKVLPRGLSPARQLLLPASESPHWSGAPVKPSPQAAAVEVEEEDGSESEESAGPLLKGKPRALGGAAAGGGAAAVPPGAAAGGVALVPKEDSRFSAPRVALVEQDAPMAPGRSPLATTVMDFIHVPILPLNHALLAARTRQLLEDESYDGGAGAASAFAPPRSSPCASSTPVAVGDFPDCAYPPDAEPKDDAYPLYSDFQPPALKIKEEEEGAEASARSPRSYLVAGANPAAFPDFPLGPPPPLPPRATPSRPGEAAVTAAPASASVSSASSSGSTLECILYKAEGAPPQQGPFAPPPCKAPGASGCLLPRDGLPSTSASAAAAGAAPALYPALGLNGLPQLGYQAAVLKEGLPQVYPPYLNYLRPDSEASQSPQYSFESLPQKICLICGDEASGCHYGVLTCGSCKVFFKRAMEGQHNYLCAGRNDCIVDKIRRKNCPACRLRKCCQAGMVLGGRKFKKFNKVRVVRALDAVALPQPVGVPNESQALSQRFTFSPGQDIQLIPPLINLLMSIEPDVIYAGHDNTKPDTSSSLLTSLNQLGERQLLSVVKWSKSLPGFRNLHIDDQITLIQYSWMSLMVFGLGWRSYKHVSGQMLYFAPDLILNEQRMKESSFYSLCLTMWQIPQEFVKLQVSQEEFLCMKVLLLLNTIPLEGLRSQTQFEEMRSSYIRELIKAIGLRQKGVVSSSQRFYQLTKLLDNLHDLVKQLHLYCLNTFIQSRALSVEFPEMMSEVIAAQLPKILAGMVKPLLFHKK
# In short: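 HEK293T PR-UAS-bla reporter cells in charcoal-stripped serum (2%) received compound after a 6 hr settling period, followed by R5020 agonist at 1 nM final; 16 hr incubation preceded the FRET substrate step and fluorescence measurement.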
# [2] = qHTS assay to identify small molecule antagonists of the progesterone receptor (PR) signaling pathway - cell viability counter screen (AID 1346798); also: series mostly up to about 92 µM; nearly all actives have a fitted effect of over 50% in size
# In short: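 Same-well multiplex: after 16 hr at 37C with compound and R5020 stimulation, HEK293T cells carrying a UAS-bla reporter received LiveBLAzer substrate (2 hr RT), then CellTiter-Glo (30 min RT) for luminescent viability.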
# [3] = qHTS assay to identify small molecule agonists of the progesterone receptor (PR) signaling pathway - cell viability counter screen (AID 1346799; calls by dose curve; also: nearly all actives have a fitted effect of over 45% in size)
# In short: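 Counter screen for cytotoxicity: compound-treated PR-UAS-bla HEK293T cells (16 hr, 37C, 5% CO2) were assayed with CellTiter-Glo, luminescence measured after 30 min at room temperature.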
# [4] = qHTS assay to identify small molecule antagonists of the TGF-beta/Smad signaling pathway - cell viability counter screen (AID 1346824); also: nearly all actives have a fitted effect of over 50% in size
# In short: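 SBE-bla HEK 293T cells, incubated overnight, then compound plus 0.25 ng/mL TGF-beta1 (stock added) for 5 hr at 37 C. Viability was read in the same wells by CellTiter-Glo luminescence after 30 min at room temperature.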
# [5] = qHTS assay to identify small molecule agonists of the TGF-beta/Smad signaling pathway - cell viability counter screen (AID 1346829); also: top concentration of the series differs between compounds; nearly all actives have a fitted effect of over 45% in size
# In short: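 Cytotoxicity counter screen: CellTiter-Glo luminescence (30 min, room temperature) measured in the SBE-bla HEK 293T reporter wells after 5 hr compound treatment at 37 C and the 2 hr substrate step.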
# [6] = qHTS assay to identify small molecule agonists of the TGF-beta/Smad signaling pathway (AID 1346859; active = well fitted activation curve with a large enough effect in the signal ratio in the repeat runs, not every such curve was filed as active; the % refers to the signal ratio; also: series mostly up to about 77 µM)
# In short: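 Smad-responsive beta-lactamase reporter cells (HEK 293T) received compounds from DMSO stocks after overnight attachment, were incubated 5 hr, then treated 2 hr with FRET substrate before dual-emission fluorescence measurement (405 nm excitation).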
# [7] = molecular target: Thyrotropin-releasing hormone receptor (Homo sapiens) (UniProt P34981); assay: qHTS assay to identify small molecule antagonists of the thyrotropin-releasing hormone receptor (TRHR) signaling pathway (AID 1346877; active = well fitted inhibition curve with a large enough effect in the repeat runs, not every such curve was filed as active; also: series mostly up to about 51 µM)
# Chain of Thyrotropin-releasing hormone receptor (Homo sapiens) (P34981 whole entry, looked up): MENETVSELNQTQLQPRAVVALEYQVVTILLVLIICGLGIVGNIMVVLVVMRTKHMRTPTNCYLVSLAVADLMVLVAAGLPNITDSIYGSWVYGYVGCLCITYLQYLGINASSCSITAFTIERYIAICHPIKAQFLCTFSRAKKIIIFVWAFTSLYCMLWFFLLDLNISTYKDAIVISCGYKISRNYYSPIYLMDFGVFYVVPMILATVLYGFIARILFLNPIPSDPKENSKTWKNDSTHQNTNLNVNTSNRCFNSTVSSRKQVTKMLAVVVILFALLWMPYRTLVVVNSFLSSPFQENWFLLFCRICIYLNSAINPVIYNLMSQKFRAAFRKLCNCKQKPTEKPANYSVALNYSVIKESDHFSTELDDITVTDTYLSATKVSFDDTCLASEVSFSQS
# In short: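 Human TRHR in HEK293 cells; inhibition of the intracellular calcium rise triggered by 1 nM TRH was followed by fluorescence over 3 min. Compounds were run at 15 concentrations, three replicates each.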
# [8] = molecular target: Thyrotropin-releasing hormone receptor (Homo sapiens) (UniProt P34981); assay: qHTS assay to identify small molecule agonists of the thyrotropin-releasing hormone receptor (TRHR) signaling pathway (AID 1346891; calls by dose curve;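 also: HEK293 cells expressing TRHR with calcium dye readout; series mostly up to about 58 µM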)
# In short: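 Agonist-mode calcium mobilisation screen: TRHR-transfected HEK293 cells cultured overnight (18 h), dye-loaded for 2 h at 37 °C, exposed to compounds, and monitored by fluorescence for 3 min.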
# [9] = Human pregnane X receptor (PXR) small molecule agonists, qHTS cell viability counter screen (AID 1346977); also: nearly all actives have a fitted effect of over 50% in size; also: potency is read from the fitted curve at half-maximal effect
# In short: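 Measures live-cell protease fluorescence (CellTiter-Fluor) in PXR-Luc HepG2 cells treated 24hr with compounds at 37C. Cells had 5hr to attach before pin transfer of DMSO solutions.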
# [10] = Caspase-3/7 induction in HepG2 cells by small molecules, qHTS assay (AID 1346978); also: nearly all actives have a fitted effect of over 15% in size
# In short: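 Wild-type HepG2 cells, 2,000/well, settled 5 hr at 37 C and 5% CO2, then compound-treated for 17 hr; caspase-3/7 activity read by luminescent Caspase-Glo 3/7 after 30 min at room temperature.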
# [11] = Caspase-3/7 induction in CHO-K1 cells by small molecules, qHTS cell viability counter screen (AID 1346979); also: nearly all actives have a fitted effect of over 35% in size; also: potency is read from the fitted curve at half-maximal effect
# In short: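 In the same wells as the caspase read, viability of compound-treated wild-type CHO-K1 cells was assessed using CellTiter-Fluor, added after 16hr at 37C and measured by fluorescence following 1hr further incubation.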
# [12] = Caspase-3/7 induction in CHO-K1 cells by small molecules, qHTS assay (AID 1346980); also: nearly all actives have a fitted effect of over 15% in size
# In short: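 Wild-type CHO-K1 cells exposed to compounds for 17hr at 37 C, 5% CO2. Caspase-3/7 activity then measured by Caspase-Glo 3/7 luminescence after 30min at room temperature.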
# [13] = Caspase-3/7 induction in HepG2 cells by small molecules, qHTS cell viability counter screen (AID 1346981); also: nearly all actives have a fitted effect of over 30% in size; also: potency is read from the fitted curve at half-maximal effect
# In short: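 The parent HepG2 line is plated at 2,000 cells per well and rested 5 hr before compound pinning from DMSO stocks. Following a 16-hr treatment at 37 C, a fluorogenic live-cell substrate (CellTiter-Fluor) reports viability after 1 hr.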
# [14] = molecular target: Nuclear receptor subfamily 1 group I member 2 (Homo sapiens) (UniProt O75469); assay: Human pregnane X receptor (PXR) small molecule agonists, qHTS assay (AID 1346982); also: nearly all actives have a fitted effect of over 35% in size; also: potency is read from the fitted curve at half-maximal effect
# Chain of Nuclear receptor subfamily 1 group I member 2 (Homo sapiens) (O75469 whole entry, looked up): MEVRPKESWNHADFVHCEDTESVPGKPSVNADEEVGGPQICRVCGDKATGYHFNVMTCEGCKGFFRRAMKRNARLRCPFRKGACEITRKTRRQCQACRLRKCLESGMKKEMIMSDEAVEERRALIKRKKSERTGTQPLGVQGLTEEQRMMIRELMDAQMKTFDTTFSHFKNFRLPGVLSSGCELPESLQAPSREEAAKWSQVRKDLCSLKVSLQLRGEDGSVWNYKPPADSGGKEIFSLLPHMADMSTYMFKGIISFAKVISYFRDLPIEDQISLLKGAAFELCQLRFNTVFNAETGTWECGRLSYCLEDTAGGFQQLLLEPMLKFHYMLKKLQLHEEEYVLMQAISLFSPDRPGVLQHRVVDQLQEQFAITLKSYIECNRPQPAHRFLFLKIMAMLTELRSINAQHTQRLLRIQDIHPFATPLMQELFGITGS
# In short: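 After plating in 5% charcoal-stripped FBS and a 5 hr rest, PXR-Luc HepG2 cells received compounds in DMSO. Following 24 hr at 37 C, ONE-Glo was added and light output read.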
# [15] = molecular target: Cytochrome P450 2D6 (Homo sapiens) (UniProt P10635); assay: Cytochrome P450 Family 2 Subfamily D Member 6 (CYP2D6) small molecule antagonists: luciferase reporter qHTS assay (AID 1671196); also: nearly all actives have a fitted effect of over 50% in size; also: potency is read from the fitted curve at half-maximal effect
# Chain of Cytochrome P450 2D6 (Homo sapiens) (P10635 whole entry, looked up): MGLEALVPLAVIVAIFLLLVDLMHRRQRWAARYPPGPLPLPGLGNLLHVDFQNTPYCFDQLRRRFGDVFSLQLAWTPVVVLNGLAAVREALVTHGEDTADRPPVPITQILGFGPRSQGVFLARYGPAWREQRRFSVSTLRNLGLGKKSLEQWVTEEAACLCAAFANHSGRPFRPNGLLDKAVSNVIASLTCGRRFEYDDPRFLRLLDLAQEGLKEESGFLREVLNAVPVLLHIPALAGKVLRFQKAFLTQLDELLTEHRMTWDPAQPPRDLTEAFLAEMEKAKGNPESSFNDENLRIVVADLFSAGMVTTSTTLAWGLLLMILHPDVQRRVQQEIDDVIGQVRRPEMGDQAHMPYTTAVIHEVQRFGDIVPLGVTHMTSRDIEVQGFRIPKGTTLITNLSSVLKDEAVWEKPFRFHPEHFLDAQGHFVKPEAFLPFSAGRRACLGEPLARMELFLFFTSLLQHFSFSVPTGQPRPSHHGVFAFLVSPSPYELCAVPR
# In short: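 Quantitative HTS of Tox21 chemicals against CYP2D6 using a luminescent proluciferin substrate. After NADPH addition, 1 h room-temperature reaction; luminescence recorded 20 min post detection reagent.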
# [16] = molecular target: Cytochrome P450 2C19 (Homo sapiens) (UniProt P33261); assay: Cytochrome P450 Family 2 Subfamily C Member 19 (CYP2C19) small molecule antagonists: luciferase reporter qHTS assay (AID 1671197); also: nearly all actives have a fitted effect of over 65% in size; also: potency is read from the fitted curve at half-maximal effect
# Chain of Cytochrome P450 2C19 (Homo sapiens) (P33261 whole entry, looked up): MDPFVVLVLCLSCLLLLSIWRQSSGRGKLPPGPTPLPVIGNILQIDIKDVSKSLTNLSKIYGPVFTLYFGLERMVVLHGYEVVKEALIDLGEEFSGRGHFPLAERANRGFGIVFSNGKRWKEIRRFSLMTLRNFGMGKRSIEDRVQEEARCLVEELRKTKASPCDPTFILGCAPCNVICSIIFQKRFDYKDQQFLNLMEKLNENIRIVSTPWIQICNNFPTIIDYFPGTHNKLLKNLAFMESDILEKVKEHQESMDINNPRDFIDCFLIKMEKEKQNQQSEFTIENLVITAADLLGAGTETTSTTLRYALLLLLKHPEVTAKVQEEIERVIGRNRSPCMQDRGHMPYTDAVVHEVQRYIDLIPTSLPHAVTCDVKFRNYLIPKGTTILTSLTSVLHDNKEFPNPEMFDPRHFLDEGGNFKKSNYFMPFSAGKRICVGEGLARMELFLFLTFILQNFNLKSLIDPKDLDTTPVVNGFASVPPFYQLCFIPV
# In short: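 Luminescent readout of CYP2C19 activity: luciferin product detected 20 min after adding detection reagent. Before that, compound and enzyme-substrate mix preincubated 10 min at room temperature; NADPH-regenerating system started a 1 h, 37C reaction. Ketoconazole as positive control.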
# [17] = molecular target: Cytochrome P450 2C9 (Homo sapiens) (UniProt P11712); assay: Cytochrome P450 Family 2 Subfamily C Member 9 (CYP2C9) small molecule antagonists: luciferase reporter qHTS assay (AID 1671198); also: nearly all actives have a fitted effect of over 50% in size; also: potency is read from the fitted curve at half-maximal effect
# Chain of Cytochrome P450 2C9 (Homo sapiens) (P11712 whole entry, looked up): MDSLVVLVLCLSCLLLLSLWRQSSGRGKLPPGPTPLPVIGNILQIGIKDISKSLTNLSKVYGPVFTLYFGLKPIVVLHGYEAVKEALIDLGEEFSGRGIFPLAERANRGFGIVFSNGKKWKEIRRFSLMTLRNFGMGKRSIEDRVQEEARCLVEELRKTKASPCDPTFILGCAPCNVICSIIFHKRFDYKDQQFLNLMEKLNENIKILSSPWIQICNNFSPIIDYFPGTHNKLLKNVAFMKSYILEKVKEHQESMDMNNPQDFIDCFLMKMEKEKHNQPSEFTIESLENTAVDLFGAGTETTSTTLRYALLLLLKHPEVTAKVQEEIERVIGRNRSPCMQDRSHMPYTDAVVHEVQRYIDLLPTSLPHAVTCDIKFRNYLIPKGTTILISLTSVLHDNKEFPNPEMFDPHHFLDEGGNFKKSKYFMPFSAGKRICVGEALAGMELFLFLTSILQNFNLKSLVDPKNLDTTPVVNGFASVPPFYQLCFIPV
# In short: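 P450-Glo proluciferin substrate with CYP2C9 enzyme; 10 min RT preincubation, then NADPH regeneration 1 h at 37C; luciferin detection reagent 20 min RT, luminescence in relative luminescence units.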
# [18] = molecular target: Nuclear receptor subfamily 1 group I member 2 (Rattus norvegicus) (UniProt Q9R1A7); assay: Rat pregnane X receptor (rPXR) activation by small molecules, qHTS assay (AID 1346983); settings: rPXR luciferase reporter cells, One-Glo luminescence, 24 h; max activation: stronger effect = higher value; also: nearly all actives have a fitted effect of over 20% in size
# Chain of Nuclear receptor subfamily 1 group I member 2 (Rattus norvegicus) (Q9R1A7 whole entry, looked up): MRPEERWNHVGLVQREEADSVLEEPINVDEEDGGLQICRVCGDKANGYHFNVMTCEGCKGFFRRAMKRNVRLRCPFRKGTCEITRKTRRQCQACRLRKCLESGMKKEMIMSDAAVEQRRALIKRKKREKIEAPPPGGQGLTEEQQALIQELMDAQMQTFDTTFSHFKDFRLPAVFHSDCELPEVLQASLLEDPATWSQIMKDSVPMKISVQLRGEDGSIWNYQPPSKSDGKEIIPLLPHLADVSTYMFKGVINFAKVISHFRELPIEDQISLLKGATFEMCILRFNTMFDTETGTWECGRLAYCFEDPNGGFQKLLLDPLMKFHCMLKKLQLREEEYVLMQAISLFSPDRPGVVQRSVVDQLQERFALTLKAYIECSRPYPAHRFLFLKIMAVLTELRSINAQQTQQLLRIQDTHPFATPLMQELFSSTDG
# In short: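 Cell-based rPXR activation assay: rPXR cells, 2,000 per well, rested 5hr at 37 C, then exposed to compounds in DMSO for 24 hr at 37 C. Luciferase activity read by One-Glo luminescence after 30 min at room temperature.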
# [19] = molecular target: Nuclear receptor subfamily 1 group I member 2 (Homo sapiens) (UniProt O75469); assay: Human pregnane X receptor (PXR) activation by small molecules, qHTS assay (AID 1346985); also: nearly all actives have a fitted effect of over 40% in size
# In short: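 DPX-2 cells (HepG2 co-transfected with a PXR response element and a CYP3A4-promoter luciferase construct) were seeded at 2,000 per well, rested 5 hr at 37C, then exposed to DMSO-dissolved compounds for 24 hr. Activation was read as luciferase luminescence.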
Structure (SMILES),Potency [1],Potency [2],Potency [3],Potency [4],Potency [5],outcome [6],outcome [7],Potency [8],Potency [9],Potency [10],Potency [11],outcome [12],Potency [13],Potency [14],Potency [15],Potency [16],Potency [17],max activation [18],Potency [19]
Cn1cnc2c1c(=O)[nH]c(=O)n2C,inactive,inactive,inactive,inactive,inactive,inactive,inactive,inactive,inactive,inactive,inactive,inactive,inactive,,,,,,
CCCCOCCOCCSC#N,,inactive,inactive,inactive,inactive,inactive,inactive,inactive,inactive,inactive,inactive,inactive,inactive,32.3 µM (active) and 26.8 µM (active),inactive,8.4 µM (active) and inactive,inactive,,
CO[C@H]1C=CO[C@@]2(C)Oc3c(C)c(O)c4c(O)c(c(/C=N/N5CCN(C)CC5)c(O)c4c3C2=O)NC(=O)/C(C)=C\C=C[C@H](C)[C@H](O)[C@@H](C)[C@@H](O)[C@@H](C)[C@H](OC(C)=O)[C@@H]1C,inactive,inactive,inactive,inactive,inactive,inactive,inactive,inactive,35.5 µM (active) and 19.6 µM (active) and 23.7 µM (active),inactive,30.8 µM (active) and 34.8 µM (active) and 26.6 µM (active),inactive,27.4 µM (active) and 34.8 µM (active) and 23.7 µM (active),,inactive,35.8 µM (active) and 50.8 µM (active) and 9.77 µM (active),,-4.8% (inactive),
Nc1cccc(N)c1,,inactive,inactive,inactive,inactive,inactive,inactive,inactive,inactive,inactive,inactive,inactive,inactive,54.4 µM (active) and inactive,39.8 µM (active) and 31.3 µM (active) and inactive,56.3 µM (active) and 39.4 µM (active),70.9 µM (active),,
Nc1ccc(N=Nc2ccccc2)c(N)n1,43.3 µM (active),inactive,inactive,inactive,inactive,inactive,inactive,inactive,,inactive,48.8 µM (active) and 48.6 µM (active) and 26.6 µM (active),inactive,21.1 µM (active),27.4 µM (active) and 27.3 µM (active) and 6.68 µM (active),40.1 µM (active) and 35.6 µM (active) and 12.3 µM (active),20.1 µM (active) and 28.3 µM (active) and 9.77 µM (active),20.1 µM (active) and 28.3 µM (active) and 17.4 µM (active),,
C[C@]12CC[C@@H]3c4ccc(O)cc4CC[C@H]3[C@@H]1CCC2=O,,inactive,inactive,inactive,inactive,inactive,inactive,inactive,inactive,inactive,inactive,inactive,inactive,,,,,,
Cc1cnc(NC(=O)C2=C(O)c3ccccc3S(=O)(=O)N2C)s1,inactive,inactive,inactive,,inactive,inactive,inactive,inactive,inactive,inactive,61.3 µM (active) and inactive,inactive,inactive,,inactive,inactive,7.98 µM (active) and 11.2 µM (active) and 12.3 µM (active),,
C[C@]12C[C@H](O)[C@H]3[C@@H](CCC4=CC(=O)CC[C@@]43C)[C@@H]1CC[C@@H]2C(=O)CO,inactive,inactive,,inactive,inactive,inactive,,,inactive,inactive,inactive,inactive,inactive,8.65 µM (active) and 38.6 µM (active),inactive,,,-5.48% (inactive),inactive
O=c1c(-c2ccc(O)cc2)coc2cc(O)cc(O)c12,23.9 µM (active) and 17.2 µM (active) and 13.3 µM (active),inactive,,inactive,inactive,inactive,,,inactive,inactive,60.1 µM (active) and 48.6 µM (active),inactive,inactive,47.7 µM (active) and 30.6 µM (active) and 29.8 µM (active),inactive,55.5 µM (active) and 89.4 µM (active),55.5 µM (active) and 71 µM (active) and inactive,,
CC(=O)Oc1ccccc1C(=O)O,inactive,inactive,inactive,inactive,inactive,inactive,,,inactive,inactive,inactive,inactive,inactive,inactive,inactive,79.2 µM (active) and inactive,inactive,,
CC(=O)OC/C=C(C)/C=C/C=C(C)/C=C/C1=C(C)CCCC1(C)C,inactive,inactive,inactive,inactive,inactive,inactive,inactive,inactive,inactive,inactive,66.9 µM (active) and 68.6 µM (active) and inactive,inactive,inactive,59.6 µM (active) and 34.4 µM (active) and 15 µM (active),34.7 µM (active) and inactive,39 µM (active) and 35.6 µM (active),31 µM (active) and 31.7 µM (active) and 19.5 µM (active),,
